G9a block = blocks human histone lysine methyltransferase G9a. Q96KQ7. G9a H3K9 monomethylation, AlphaScreen, 2 h. Potency, µM (highest dose often 102 µM), inactives show at the top dose activity, negative = inhibition, usual class: inhibitors. 350,000 tested, 8.8% active; note: % is set by controls: 0 for no effect and ±100 for the full control effect; nearly all actives have a fitted effect of over 75% in size
Target sequence (Q96KQ7 913-1193 limits assumed): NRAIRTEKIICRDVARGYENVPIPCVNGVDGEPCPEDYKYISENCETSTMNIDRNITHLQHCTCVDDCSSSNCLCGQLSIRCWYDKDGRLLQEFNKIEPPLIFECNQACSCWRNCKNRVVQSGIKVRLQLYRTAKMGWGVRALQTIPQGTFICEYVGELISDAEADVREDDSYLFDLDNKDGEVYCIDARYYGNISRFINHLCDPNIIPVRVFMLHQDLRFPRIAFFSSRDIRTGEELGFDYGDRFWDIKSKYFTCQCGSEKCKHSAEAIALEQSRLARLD
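Compounds were preincubated with 20 nM G9a for 15 min, after which biotinylated H3K9 peptide (500 nM) and SAM (20 uM) started a 2 h room-temperature reaction. Monomethylated product was quantified by antibody-based AlphaScreen chemiluminescence.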
PLK1 PBD inh = blocks phosphopeptide binding to human PLK1 polo-box domain | Plk1 PBD binding of FITC phosphopeptide, fluorescence polarization | Potency, µM, inactives show max response, negative = inhibition, hits mostly inhibitors | AID 720504 | 360,000 tested, 2.8% active | P53350; note: series mostly up to about 57 µM; % is set by controls: 0 for no effect and ±100 for the full control effect; nearly all actives have a fitted effect of over 65% in size
ALOX12 inh = blocks human arachidonate 12S-lipoxygenase; P18054; purified 12hLO, xylenol orange hydroperoxide absorbance; Potency, µM (top dose mostly 108 µM), without a hit: at the top dose activity change, negative = inhibition, actives largely listed as inhibitors; 580,000 tested, 1.1% active; AID 1671190; note: % is set by controls: 0 for no effect and ±100 for the full control effect
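Purified human 12hLO at 150 nM in 25 mM Hepes, 0.01% Triton X-100, pH 7.0, preincubated 15 min at room temperature with compound. Reaction started with 40 uM arachidonic acid, 30 min at room temperature. Hydroperoxide measured by Fe-xylenol orange, 573/405 nm absorbance ratio.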
BAZ2B block = blocks human BAZ2B. Q9UIF8. AlphaScreen BAZ2B-H3K14Ac peptide displacement. Potency, µM (doses to about 114 µM), inactives show at the top dose activity change, negative = inhibition, most hits filed as inhibitors. 360,000 tested, 4.4% active. AID 504333; note: % is set by controls: 0 for no effect and ±100 for the full control effect; nearly all actives have a fitted effect of over 60% in size
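Complex of BAZ2B and biotin-H3K14Ac (50 nM apiece) forms over 30 min at RT, then faces library compounds up to 110 uM for another 30 min; AlphaScreen beads added, 20 min dark incubation, luminescence read.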
HP1b binding inh = inhibitors of HP1-beta chromodomain binding to methylated histone tails; AlphaScreen HP1-beta / biotin-H3K9me3 peptide binding; 390,000 tested, 0.56% active; Potency, µM (highest dose often 114 µM), for the others: at the highest dose activity change, negative = inhibition, usual class: inhibitors; P83916; note: nearly all actives have a fitted effect of over 70% in size
Target sequence (P83916 whole entry, looked up): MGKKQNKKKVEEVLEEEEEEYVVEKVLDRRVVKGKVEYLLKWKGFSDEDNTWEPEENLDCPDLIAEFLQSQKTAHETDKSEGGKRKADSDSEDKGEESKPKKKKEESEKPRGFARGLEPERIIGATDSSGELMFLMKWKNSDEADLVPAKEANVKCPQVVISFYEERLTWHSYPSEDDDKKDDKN
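AlphaScreen: HP1-beta (50 nM) preformed 30 min with biotin-H3(1-18)K9me3 peptide (50 nM) in PBS pH 7.4, 0.01% Tween-20. Compound added for 30 min at RT, then streptavidin donor/nickel chelate acceptor beads (10 ug/mL) for 30 min.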
JMJD2A Tudor inh = JMJD2A Tudor domain (human) inhibition; AlphaScreen JMJD2A-Tudor / H3K4me3 peptide binding; Potency, µM (titrated, usually from 114 µM), for the others: at the top dose activity change, negative = inhibition, usual class: inhibitors; 390,000 tested, 4.4% active; AID 504339; note: % is set by controls: 0 for no effect and ±100 for the full control effect; nearly all actives have a fitted effect of over 50% in size
Numbers without * were called inactive; ? = inconclusive; nt = no result shown; [ ] = remark or other dose. Most compounds without a hit are left out; they make up all but 9% or so of the library. Calls come from the whole dose curve; as a rule, active = well fitted curve in the direction sought with a large enough effect; inconclusive = small, poorly fitted or top-dose-only effect, or another doubt; inactive = no such curve, though single readings can be large; an effect the other way counts as inactive or inconclusive. Potency is the fitted concentration of half-maximal effect.

SMILES	G9a block	PLK1 PBD inh	ALOX12 inh	BAZ2B block	HP1b binding inh	JMJD2A Tudor inh
CCOC(=O)C1(Cc2cccc(Cl)c2)CCCN(C(=O)c2ccoc2C)C1 (configuration not stated)	nt	-23%	-4%	-17%	7%	-23%
N#Cc1cccc(Oc2ccc(S(=O)(=O)N3CCCC3)cn2)c1	7%	-4%	16%	-1%	13%	-6%
COc1cc(NC(=O)c2ccccc2-c2ccccc2)cc(OC)c1OC	nt	nt	nt	0%	nt	nt
CCCc1cc(C(=O)Nc2sc(C)c(C)c2C(=O)OCC)no1	10µM*	21µM*	?	-1%	7%	-14%
CC1CCCCN1C(=O)CSc1nc(C2CC2)nc2c1cnn2-c1ccccc1 (configuration not stated)	?	27µM*	?	7%	-15%	-15%
O=C(CSc1nnc(-c2ccncc2)o1)Nc1ccccc1Cl	6%[59 µM]	-3%	1%	-2%	39%	2%
C=CCOc1ccc2ccccc2c1/C=N/O	-2%	-1%	4%	?	36%	7%
CCc1cc(C(c2ccc(OC)c(OC)c2)N2CCOCC2)c(NC(=O)c2ccccc2)s1 (configuration not stated)	32µM*	?	-34%	35µM*	?	50µM*
CCCCC(OC(=O)CNC(=O)c1ccccc1)C(=O)Nc1cc(C(F)(F)F)ccc1Cl (configuration not stated)	nt	nt	nt	nt	nt	-12%
COc1cc(Cl)ccc1C(=O)N1CC[C@@H]2CN(S(C)(=O)=O)[C@@H]2C1	nt	nt	19%	nt	nt	nt
COc1ccc2oc(C(=O)CCC(=O)O)c(N)c2c1	50µM*	1%	-3%	-9%	70%	-5%
Cc1ccc(S(=O)(=O)N(CC(=O)NCCc2ccc(Cl)cc2)c2ccccc2C)cc1	2%[59 µM]	nt	-27%	-4%	11%	-10%
O=C(COC(=O)c1cn(-c2ccccc2)nc1-c1ccccc1)c1cccc([N+](=O)[O-])c1	?	-6%	?	-2%	-7%	-18%
Cc1[nH]c2ccc(F)cc2c1CCN(Cc1cccnc1)C(=S)Nc1cccc(F)c1	?	-1%	-4%	32µM*	0%	?
Nc1ncnc(N)c1N=Nc1ccccc1	5%	-9%	-7%	-6%	16%	-15%
CNC(=O)c1c(NC(=O)c2nc3ccccc3s2)sc2c1CCC2	40µM*	nt	nt	-10%	nt	nt
CCOC(=O)c1c(NC(=O)c2cc(C(C)C)on2)sc(C)c1C	20µM*	nt	-23%	-4%	-1%	15%
Cc1cccc(C(=O)c2c(N)sc3c2CCC(C)C3)c1 (configuration not stated)	45µM*	-24%	?	1%	?	?
CC(C)c1ccc(NC2CCCN(C(=O)c3ccoc3)C2)cc1 (configuration not stated)	45µM*	-6%	-7%	?	-10%	?
O=c1c2ccccc2sc2c(CO)ccc(NCCN3CCCCC3)c12	nt	0%	-11%	nt	?	50µM*
CCOc1ccccc1OCC(=O)NCc1ccco1	?	-21%	?	?	14%	?
COc1ccc(C(=O)NCc2ccccc2)cc1Br	-2%[59 µM]	1%	-6%	-2%	25%	0%
O=c1c2ccccc2nc(SCc2cn3ccsc3n2)n1-c1ccccc1	10µM*	-1%	-6%	?	2%	?
O=C(CCC1CCCC1)N1CCN(C(=O)c2ccco2)CC1	-1%[59 µM]	24µM*	9%	6%	-1%	-28%[11.4 µM]
COC(=O)c1c(NC(=O)c2ccccc2)sc2c1CC(C)(C)OC2	32%	-10%	3%	6%	33%	7%
SMILES	G9a block	PLK1 PBD inh	ALOX12 inh	BAZ2B block	HP1b binding inh	JMJD2A Tudor inh
COc1ccccc1N1CCN(C(=O)c2c(C)cc(=O)oc2C)CC1	-48%[12.7 µM]	-5%	4%	-30%	31%	-4%
Cc1ccc(S(=O)(=O)Nc2nc(C)c(NC(=O)Nc3ccc(Cl)cc3Cl)s2)cc1	?	21µM*	2µM*	-35%	-21%	-25%
C#CCOCCOCCOCCNc1nc(N2CCN(C(=O)CCCCCCCCCCNC(=O)Cn3cc(C[C@@H](C)O)nn3)CC2)nc(N2CCN(C(=O)CCCCCCCCCCNC(=O)[C@@H]([C@H](C)O)n3cc(C)nn3)CC2)n1	-1%[2.33 µM]	1%	nt	3%	33%	-27%
CCOc1cc(/C=C2\C(=N)N3N=C(C)SC3=NC2=O)ccc1OCCOc1cccc(OC)c1	11%	0%	11%	-27%	40%	3%
CC(=O)NC(=S)Nc1ccc(NC(=S)NC(=O)c2cccs2)cc1	nt	-12%	?	-6%	35%	-29%
Clc1ccccc1CNCC1CCCO1 (configuration not stated)	-5%	-9%	5%	-28%	22%	-7%
C=CCNc1nnc(-c2cccc3ccccc23)o1	nt	nt	nt	nt	nt	11µM*
Cn1nnc(NC(=S)NC(=O)c2ccc(-c3ccc(Br)cc3)o2)n1	?	?	-1%	-13%	-7%	-4%
Cc1c(-c2ccccc2)n[nH]c1C(=O)NN	40µM*	0%	1%	-24%	36%	-4%
CC(C)c1nnc(NC(=O)CCS(=O)(=O)c2ccccc2)s1	?	-10%	-5%	?	31%	7%
Oc1ccccc1/C=N/N1CCCCC1	-31%	-10%	-2%	nt	17%	-31%
CCCOc1ccc(Cl)cc1/C=C1/C(=O)ON=C1C	32µM*	2.4µM*	?	-24%	9%	7.9µM*
CCCCn1nc2cc(C(=O)NCc3ccco3)ccc2c1OCC	0%[12.7 µM]	-1%	-9%	-23%	38%	-21%
CC(C)N(CC#CCC(O)(c1ccccc1)c1ccccc1)CCO	13µM*	-6%	?	79µM*	20%	-2%[11.4 µM]
NS(=O)(=O)c1ccc(NC(=O)N2c3ccccc3Sc3ccccc32)cc1	nt	2%	?	50µM*	13%	-25%
C=CCn1c(-c2c(C)nc3cc(C)ccn23)n[nH]c1=S	10µM*	-8%	?	-4%	26%	10µM*
CCOC(=O)C1CCCN(Cc2ccc(OCc3ccccc3)c(OC)c2)C1 (configuration not stated)	-6%[0.501 µM]	-4%	0.56µM*	50µM*	1%	?
Cc1ccc(NC(=O)CSCC(=O)Nc2ccc(N3CCOCC3)cc2N2CCOCC2)cc1	50µM*	-7%	-6%	9%	7%	-19%
